The other results are listed elsewhere or left out. The hit rate among all sequences tested is not known here.
Molecular target: furin, P09958
Assay: furin cleavage Z-score vs untreated control; higher = more cleavage, active = 3.5 or more, inactive = 1 or less, 8 variable residues between constant flanks
Protocol: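 Multiplexed peptide-cDNA fusion cleavage assay. 8-mer variable peptides flanked by constant Cys-Ala (N-term) and Ala-Gly-Asn-Ala-Ser-Ala-Ser-Ala (C-term) and conjugated to a cDNA oligonucleotide were bead-immobilised via the N-terminus. They were treated with purified furin at a 1:10 enzyme:substrate ratio in 50 mM HEPES pH 7.5, 1 mM CaCl2, 100 mM NaCl for 7.5, 15 or 30 min. Released cDNA was counted by next-generation sequencing, and log counts versus no-furin controls were lowess-adjusted and converted to robust Z-scores.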

furin, P09958, sequence (P09958 whole entry): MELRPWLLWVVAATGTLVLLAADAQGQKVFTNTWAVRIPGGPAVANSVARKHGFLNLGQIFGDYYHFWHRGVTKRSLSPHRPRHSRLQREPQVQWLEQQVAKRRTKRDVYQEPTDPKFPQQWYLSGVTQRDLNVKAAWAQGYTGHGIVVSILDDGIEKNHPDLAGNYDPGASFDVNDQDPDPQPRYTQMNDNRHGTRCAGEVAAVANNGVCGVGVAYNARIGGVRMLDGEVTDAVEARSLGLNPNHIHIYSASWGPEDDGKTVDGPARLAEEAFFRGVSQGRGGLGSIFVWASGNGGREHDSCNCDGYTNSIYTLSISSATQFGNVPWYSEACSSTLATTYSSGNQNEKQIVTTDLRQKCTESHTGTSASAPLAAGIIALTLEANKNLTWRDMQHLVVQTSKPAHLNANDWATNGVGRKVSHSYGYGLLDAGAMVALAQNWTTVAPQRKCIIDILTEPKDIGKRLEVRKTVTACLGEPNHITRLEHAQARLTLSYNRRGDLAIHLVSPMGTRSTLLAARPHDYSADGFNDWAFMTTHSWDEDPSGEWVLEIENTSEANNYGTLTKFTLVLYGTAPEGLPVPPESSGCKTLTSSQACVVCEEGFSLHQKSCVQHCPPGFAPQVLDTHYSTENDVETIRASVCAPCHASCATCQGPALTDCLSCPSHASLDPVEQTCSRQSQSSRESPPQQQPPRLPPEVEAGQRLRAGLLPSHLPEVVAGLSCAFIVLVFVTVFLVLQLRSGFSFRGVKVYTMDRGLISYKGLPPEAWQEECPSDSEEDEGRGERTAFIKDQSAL

Sequence	furin cleavage Z-score (7.5 min)	furin cleavage Z-score (15 min)	furin cleavage Z-score (30 min)
CAREMRALACAGNASASA [FS-2917]	0.375 (inactive)	-0.261 (inactive)	0.24 (inactive)
CATTYCSGSWAGNASASA [HC1869]	-2.31 (inactive)	-0.739 (inactive)	-0.526 (inactive)
CAGAVYTFYGAGNASASA [HC553]	-0.781 (inactive)	-1.17 (inactive)	-0.823 (inactive)
CADYEVVTSTAGNASASA [HC2289]	0.403 (inactive)	0.654 (inactive)	0.0996 (inactive)
CARSHRDTATAGNASASA [FS-1791]	0.447 (inactive)	1.01	-0.325 (inactive)
CASSKRAEAPAGNASASA [FS-2852]	-1.06 (inactive)	-1.45 (inactive)	0.412 (inactive)
CAFTFSPRRHAGNASASA [HC306]	-1.3 (inactive)	-0.113 (inactive)	-0.24 (inactive)
CARSHRSCRTAGNASASA [FS-1792]	0.788 (inactive)	2.22	3.59 (active)
CARCYRSCETAGNASASA [FS-1688]	-1.32 (inactive)	0.463 (inactive)	-0.398 (inactive)
CASARRGREIAGNASASA [HC662]	7.44 (active)	8.55 (active)	8.19 (active)
CASSKRNRRHAGNASASA [FS-1418]	10.5 (active)	12 (active)	10.1 (active)
CARSHRMRRHAGNASASA [FS-1272]	12.9 (active)	13.7 (active)	9.81 (active)
CASHARPRWIAGNASASA [HC1653]	0.938 (inactive)	1.44	0.423 (inactive)
CAAEEDEREIAGNASASA [HC1291]	-0.251 (inactive)	-1.7 (inactive)	-0.863 (inactive)
CAYLTRDPTTAGNASASA [HC1562]	-1.51 (inactive)	-0.691 (inactive)	-1.7 (inactive)
CADWEVVTSTAGNASASA [HC2288]	-1.03 (inactive)	-0.418 (inactive)	-0.194 (inactive)
CAKANLLSVEAGNASASA [HC1410]	-0.514 (inactive)	-0.264 (inactive)	-1.3 (inactive)
CASCPCSAHLAGNASASA [HC2500]	0.854 (inactive)	-0.381 (inactive)	0.717 (inactive)
CAVCCCSMSYAGNASASA [HC2020]	0.181 (inactive)	1.69	1.02
CATCMSADLEAGNASASA [HC984]	0.644 (inactive)	0.775 (inactive)	1.54
CAGFADLMGYAGNASASA [HC225]	-1.18 (inactive)	-0.646 (inactive)	-1.14 (inactive)
CAMSMRVRRHAGNASASA [FS-945]	10 (active)	10.3 (active)	7.98 (active)
CASPRGSRPSAGNASASA [HC210]	0.189 (inactive)	0.149 (inactive)	-0.107 (inactive)
CASPNRSRRHAGNASASA [FS-300]	9.77 (active)	10.7 (active)	7.23 (active)
CAGSVTVPHPAGNASASA [HC837]	0.881 (inactive)	0.63 (inactive)	0.486 (inactive)
CAVVLLFLLLAGNASASA [HC520]	-0.794 (inactive)	-0.656 (inactive)	-1.88 (inactive)
CALDVSVIPTAGNASASA [HC871]	-2.6 (inactive)	-1.18 (inactive)	-0.758 (inactive)
CADPTFTIETAGNASASA [HC894]	-0.863 (inactive)	-0.464 (inactive)	-0.935 (inactive)

From the supplement of paper PMC3545927
